In PubChem BioAssay (EPA / NIEHS) one finds outcome and AC50 data, which are given here for eight compounds.

Where “and” joins values, the source holds several entries; their conditions need not be identical. Identical values can stand only once. Records with an inconclusive call do not appear. More than one record can exist for a structure, and the calls need not agree. Calls of active or inactive are those of the source. The calls were made as follows, unless noted: active = hit-call score of the fitted dose curve at least 0.9, where 1 is the maximum; inconclusive = response in the unintended direction; inactive = score below 0.9.

Experiment [1] deals with CCAAT/enhancer-binding protein beta (Homo sapiens) (UniProt P17676). Briefly: ATG_C_EBP_CIS: Attagene CIS-FACTORIAL HepG2 Assay for human CCAAT/Enhancer Binding Protein (C/EBP) beta (AID 2282927; active = hit-call score of the fitted dose curve at least 0.9, where 1 is the maximum; inactive = score below 0.9). The settings on record: HepG2 Attagene cis-factorial transcription factor reporter; actives raise or lower the signal. The procedure, abridged:
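Following a 24 h incubation with test chemical, transfected HepG2 cells yielded RNA whose reporter transcripts were quantified by RT-PCR and fluorescent capillary electrophoresis, with DMSO serving as baseline for bidirectional fitting.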

Experiment [2] is described as follows: ATG_CMV_CIS: Attagene CIS-FACTORIAL HepG2 Assay for human CMV (Internal Marker) (AID 2282928; active = hit-call score of the fitted dose curve at least 0.9, where 1 is the maximum; inactive = score below 0.9;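 also: endpoint acts as a background internal control marker rather than a target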). The settings on record: HepG2 CMV promoter reporter, transcription factor profiling; actives raise or lower the signal. The procedure, abridged: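 Reporter transcripts from transfected HepG2 cells are isolated after 24 h of chemical dosing, reverse-transcribed and amplified. Fragments labeled with 6-FAM are cut with HpaI and quantified by capillary electrophoresis; DMSO defines baseline.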

The nature of experiment [3]: ATG_AP_2_CIS: Attagene CIS-FACTORIAL HepG2 Assay for human Activator Protein 2 (AP-2) (AID 2282932; active = hit-call score of the fitted dose curve at least 0.9, where 1 is the maximum; inactive = score below 0.9). The settings on record: HepG2 AP-2 cis-reporter, Attagene transcription factor profiling; actives raise or lower the signal. The procedure, abridged: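 Assay in transfected HepG2 with promoter-regulated reporters, 24 h incubation after dosing. Signal is reporter mRNA fluorescence (RT-PCR, capillary electrophoresis), analysed for both increases and decreases relative to DMSO controls.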

Experiment [4] in a line: ATG_BRE_CIS: Attagene CIS-FACTORIAL HepG2 Assay for human Bone Morphogenetic Protein (BMP) Response Element (BRE) (AID 2282933; active = hit-call score of the fitted dose curve at least 0.9, where 1 is the maximum; inactive = score below 0.9). The settings on record: HepG2 BMP response element reporter, Attagene transcription factor profiling; actives raise or lower the signal. The procedure, abridged: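 Endogenous transcription factor activity read in transiently transfected HepG2 cells after 24 h chemical exposure. Bidirectional curve fitting against DMSO; readout is reporter transcript level by RT-PCR with capillary electrophoresis of labelled products.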

Experiment [5] concerns the target Transcription factor E2F1 (Homo sapiens) (UniProt Q01094). Briefly: ATG_E2F_CIS: Attagene CIS-FACTORIAL HepG2 Assay for human E2F Transcription Factor 1 (AID 2282935; active = hit-call score of the fitted dose curve at least 0.9, where 1 is the maximum; inactive = score below 0.9). The settings on record: HepG2 Attagene cis-reporter, E2F reporter RNA transcripts; actives raise or lower the signal. In a few lines: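 In this cis-factorial format, endogenous factor activity drives transfected reporters in HepG2; transcripts collected at 24 h are quantified by fluorescence after RT-PCR and capillary separation.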

The nature of experiment [6]: ATG_E_Box_CIS: Attagene CIS-FACTORIAL HepG2 Assay for human Enhancer Box (E-box) (AID 2282936; active = hit-call score of the fitted dose curve at least 0.9, where 1 is the maximum; inactive = score below 0.9). The settings on record: HepG2 E-box cis-reporter transcription, actives raise or lower the signal. The procedure, abridged: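 Measured 24 h post-dosing in HepG2 cells transfected with multiple cis-regulated reporter units, signal being reporter mRNA induction detected by fluorescent RT-PCR with capillary electrophoresis; gain or loss fitted against DMSO.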

A short description of experiment [7]: ATG_M_61_CIS: Attagene CIS-FACTORIAL HepG2 Assay for M61 Transcription Factor (Internal Marker) (AID 2282937; active = hit-call score of the fitted dose curve at least 0.9, where 1 is the maximum; inactive = score below 0.9). The settings on record: HepG2 Attagene CIS-FACTORIAL M61 internal marker reporter; actives raise or lower the signal. In a few lines: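 Readout: fluorescent reporter mRNA fragments resolved by capillary electrophoresis after RT-PCR. Transiently transfected human HepG2 cells carried MRTU constructs reporting endogenous TF activity; 24 h chemical exposure; gain or loss of signal fitted relative to DMSO.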

Experiment [8] in a line: ATG_EGR_CIS: Attagene CIS-FACTORIAL HepG2 Assay for human Early Growth Response 1 (EGR1) (AID 2282938; active = hit-call score of the fitted dose curve at least 0.9, where 1 is the maximum; inactive = score below 0.9). The settings on record: HepG2 Attagene CIS-FACTORIAL EGR reporter mRNA; actives raise or lower the signal. In a few lines: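 Read-out: fluorescent reporter-mRNA fragments resolved by capillary electrophoresis after RT-PCR, 24 h post-dose in transiently transfected HepG2. Endogenous transcription-factor activity reported via cis-element-regulated reporter units; gain or loss fitted relative to DMSO.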

A short description of experiment [9]: ATG_M_19_CIS: Attagene CIS-FACTORIAL HepG2 Assay for M19 Transcription Factor (Internal Marker) (AID 2282939; active = hit-call score of the fitted dose curve at least 0.9, where 1 is the maximum; inactive = score below 0.9). The settings on record: HepG2 Attagene CIS-FACTORIAL M19 internal marker reporter; actives raise or lower the signal. The procedure, abridged:
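Internal marker readout, fitted in both directions against DMSO, from HepG2 cells carrying transfected cis-element reporter constructs; RT-PCR and capillary electrophoresis of reporter mRNA after 24 h exposure.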

A short description of experiment [10]: ATG_GATA_CIS: Attagene CIS-FACTORIAL HepG2 Assay for human GATA Binding Protein (AID 2282944; active = hit-call score of the fitted dose curve at least 0.9, where 1 is the maximum; inactive = score below 0.9). The settings on record: HepG2 GATA cis-element reporter, Attagene multiplex mRNA; actives raise or lower the signal. The procedure, abridged:
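Reporter transcripts from a GATA cis-regulated unit, among multiplexed reporters in transfected HepG2 cells, were measured by RT-PCR with capillary electrophoresis after 24 h dosing. Induction or loss scored relative to DMSO.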

The nature of experiment [11]: ATG_GLI_CIS: Attagene CIS-FACTORIAL HepG2 Assay for human Zinc Finger Protein GLI1 (AID 2282945; active = hit-call score of the fitted dose curve at least 0.9, where 1 is the maximum; inactive = score below 0.9). The settings on record: HepG2, Attagene cis-factorial reporter mRNA, GLI element; actives raise or lower the signal. The procedure, abridged:
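HepG2 cells transiently transfected with cis-promoter multiplexed reporter units report endogenous transcription factor activity. After 24 h chemical exposure, reporter mRNA was quantified by RT-PCR, 6-FAM labelling, HpaI digestion and capillary electrophoresis, with bidirectional fitting against DMSO.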

A short description of experiment [12]: TOX21_p53_BLA_p2_viability: Viability Assessment in the Tox21 HCT-116 p53 Agonism Beta-lactamase Assay, Phase 2 (AID 2283591).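 Also: compound exposure lasted 16 h at 37 °C; actives lower the ATP signal meaning cytotoxicity.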 The procedure, abridged: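 HCT-116 p53-bla cells (4000/well) rested 5 h at 37C, then received compounds in DMSO (217-fold dilution) for 16 h at 37C, 5% CO2. After the CCF4 read, CellTiter-Glo was added; ATP luminescence was read after 30 min at room temperature.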

Experiment [13] concerns the target Cellular tumor antigen p53 (Homo sapiens) (UniProt P04637). Briefly: TOX21_p53_BLA_p2_ratio: Tox21 HCT-116 p53 Agonism Beta-lactamase Assay, Ratio, Phase 2 (AID 2283592). The procedure, abridged:
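DMSO-normalized, positive-direction endpoint derived from the 460 nm/530 nm FRET ratio in HCT116 p53 beta-lactamase reporter cells exposed 16 h at 37C and loaded with CCF4-AM for 2 h.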

Experiment [14] has the same target. Briefly: TOX21_p53_BLA_p3_ratio: Tox21 HCT-116 p53 Agonism Beta-lactamase Assay, Ratio, Phase 3 (AID 2283596). In a few lines: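 Cells were seeded at 4000/well, rested 5 h at 37C, then dosed with DMSO compound solutions (217-fold dilution) for 16 h. CCF4-AM substrate was loaded for 2 h at room temperature, and the 460/530 nm emission ratio was fitted for gain of signal versus DMSO.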

Experiment [15] can be described thus: TOX21_p53_BLA_p4_viability: Viability Assessment in the Tox21 HCT-116 p53 Agonism Beta-lactamase Assay, Phase 4 (AID 2283597).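 Also: hits lower the luminescence signal meaning cytotoxicity.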 In a few lines: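 In this multiplexed secondary endpoint, HCT116 cells (4000 per well, compound at 5 h, 16 h treatment) received CellTiter-Glo after the beta-lactamase read. Luminescence after 30 min RT reflects ATP, and falling signal marks cytotoxicity.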

The target of experiment [16] is Cellular tumor antigen p53 (Homo sapiens) (UniProt P04637). Briefly: TOX21_p53_BLA_p5_ratio: Tox21 HCT-116 p53 Agonism Beta-lactamase Assay, Ratio, Phase 5 (AID 2283599). The procedure, abridged:
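HCT-116 cells carrying a p53-inducible beta-lactamase reporter were seeded at 4000 cells/well and dosed after 5 h with compound in DMSO (217-fold dilution). After 16 h at 37C, CCF4-AM substrate was added for 2 h, and the 460/530 nm emission ratio was scored as gain-of-signal versus DMSO.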

Experiment [17] in a line: TOX21_p53_BLA_p5_viability: Viability Assessment in the Tox21 HCT-116 p53 Agonism Beta-lactamase Assay, Phase 5 (AID 2283600). The procedure, abridged: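 Here cell health was gauged by ATP levels in wells holding 4000 cells, each treated 16 h with DMSO-delivered compounds at 217-fold dilution; reduced luminescence marked toxicity.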
For experiment [18], the target named is Cellular tumor antigen p53 (Homo sapiens) (UniProt P04637). Briefly: TOX21_p53_BLA_p4_ratio: Tox21 HCT-116 p53 Agonism Beta-lactamase Assay, Ratio, Phase 4 (AID 2283601). In a few lines:
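HCT116 cells carrying an inducible beta-lactamase reporter were plated at 4000 cells/well, rested 5 h, then exposed to compounds in DMSO (217-fold dilution) for 16 h at 37C. CCF4-AM substrate was loaded 2 h at room temperature; 460/530 nm emission ratio scored gain-of-signal versus DMSO.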

A short description of experiment [19]: TOX21_p53_BLA_p3_viability: Viability Assessment in the Tox21 HCT-116 p53 Agonism Beta-lactamase Assay, Phase 3 (AID 2283593).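 Also: cells exposed to compound for 16 h before reading.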 The procedure, abridged:
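HCT-116 cells (4000/well) rested 5 h at 37C, then got DMSO compounds by pin tool (217-fold dilution) for 16 h at 37C, 5% CO2. After the bla read, CellTiter-Glo was added and luminescence read at 30 min, room temperature.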

Chain of Cellular tumor antigen p53 (Homo sapiens) (P04637 whole entry, looked up): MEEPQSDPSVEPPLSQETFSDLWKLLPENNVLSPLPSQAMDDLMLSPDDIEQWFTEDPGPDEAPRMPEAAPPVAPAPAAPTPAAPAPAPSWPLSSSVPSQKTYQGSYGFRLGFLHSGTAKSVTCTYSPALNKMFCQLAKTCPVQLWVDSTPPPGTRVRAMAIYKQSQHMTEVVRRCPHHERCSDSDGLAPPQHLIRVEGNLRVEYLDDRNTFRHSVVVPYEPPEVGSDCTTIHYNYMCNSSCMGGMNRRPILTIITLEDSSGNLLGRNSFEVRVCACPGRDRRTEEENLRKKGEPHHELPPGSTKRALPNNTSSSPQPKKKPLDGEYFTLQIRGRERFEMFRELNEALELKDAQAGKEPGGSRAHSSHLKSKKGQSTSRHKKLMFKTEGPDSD
Chain of Transcription factor E2F1 (Homo sapiens) (Q01094 whole entry, looked up): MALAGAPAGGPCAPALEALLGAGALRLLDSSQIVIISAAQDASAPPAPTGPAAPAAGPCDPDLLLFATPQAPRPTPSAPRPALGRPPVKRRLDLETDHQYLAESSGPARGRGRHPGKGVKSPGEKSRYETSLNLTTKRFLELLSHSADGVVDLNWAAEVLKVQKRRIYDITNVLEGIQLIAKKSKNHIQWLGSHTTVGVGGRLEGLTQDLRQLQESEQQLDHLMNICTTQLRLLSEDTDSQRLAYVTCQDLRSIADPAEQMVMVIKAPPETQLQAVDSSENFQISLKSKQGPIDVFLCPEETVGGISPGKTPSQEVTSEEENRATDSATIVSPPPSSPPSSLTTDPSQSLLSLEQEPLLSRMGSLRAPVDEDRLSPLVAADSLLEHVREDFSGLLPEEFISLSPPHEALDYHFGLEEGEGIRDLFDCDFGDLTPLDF
Chain of CCAAT/enhancer-binding protein beta (Homo sapiens) (P17676 whole entry, looked up): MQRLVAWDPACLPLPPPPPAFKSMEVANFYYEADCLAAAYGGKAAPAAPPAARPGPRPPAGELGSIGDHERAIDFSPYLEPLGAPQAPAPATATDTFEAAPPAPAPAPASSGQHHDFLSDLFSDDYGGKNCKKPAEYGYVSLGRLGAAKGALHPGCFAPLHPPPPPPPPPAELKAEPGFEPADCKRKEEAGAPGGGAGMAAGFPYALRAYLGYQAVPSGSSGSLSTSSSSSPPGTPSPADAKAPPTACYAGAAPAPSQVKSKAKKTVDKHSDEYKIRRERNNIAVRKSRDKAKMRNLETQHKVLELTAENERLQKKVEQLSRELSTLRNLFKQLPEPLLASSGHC

As for `CCO[Si](CCCN)(OCC)OCC`, the outcome in experiment [1], in experiment [2], in experiment [3], in experiment [4], in experiment [5] and in [6] was inactive. For the same compound, the call in [7], in experiment [8], in experiment [9], in experiment [10], in experiment [11] and in experiment [12] was inactive. In addition, the outcome in experiment [13], in [14], in experiment [15], in [16], in [17] and in experiment [18] was inactive.

For `COc1cc(CNC(=O)CCCC/C=C/C(C)C)ccc1O`, the compound was classed as inactive in experiment [12], in experiment [13], in experiment [19], in experiment [14], in [16] and in [17]. Further, in experiment [18], the outcome was inactive.

`COc1ccccc1Oc1c(NS(=O)(=O)c2ccc(C(C)(C)C)cc2)nc(-c2ncccn2)nc1OCCO`: the result in experiment [12], in experiment [13], in experiment [19] and in experiment [16] was inactive.

For `CNC(=C[N+](=O)[O-])NCCSCc1csc(CN(C)C)n1`, the result in experiment [1], in experiment [2], in experiment [3], in experiment [4], in [5] and in experiment [6] was inactive. Also, the compound was classed as inactive in [7], in experiment [8], in experiment [9], in [10], in experiment [11] and in experiment [13]. For the same compound, the compound was called inactive in experiment [19], in experiment [14], in experiment [15], in [16] and in experiment [17].

For `COc1ccc(C(=O)c2ccccc2O)c(O)c1`, the result in [13], in experiment [14], in [15], in experiment [16], in experiment [17] and in experiment [18] was inactive.

Turning to `CCCCCC[C@@H](O)C/C=C\CCCCCCCC(=O)O`, the AC50 in [1] was 77 µM (active); in experiment [4], 139 µM (active); in experiment [5], 177 µM (active); in experiment [6], 170 µM (active); in experiment [10], 165 µM (active); in [13], 68.9 µM (active). In addition, the AC50 in [19] was 30.5 µM (active); in [14], 36.6 µM (active); in experiment [15] it was 40.5 µM (active) and 27.9 µM (active); in [16], 37.4 µM (active); in experiment [18], 73.6 µM (active). Also, the call in experiment [2], in [3], in experiment [7], in experiment [8], in [9] and in experiment [11] was inactive. The compound was called inactive in experiment [12], in experiment [13], in experiment [19], in experiment [14], in [15] and in [16]. Besides, the outcome in [17] and in experiment [18] was inactive.

Consider `O=S(=O)(O)c1cccc2ccccc12`, for which the outcome in [1], in experiment [2], in [3], in experiment [4], in [5] and in experiment [6] was inactive. The outcome in experiment [7], in experiment [8], in experiment [9], in experiment [10], in experiment [11] and in experiment [12] was inactive. Besides, the outcome in experiment [14], in experiment [16] and in experiment [18] was inactive.

Take `CC(C)C1OCCN1CCOC(=O)NCCCCCCNC(=O)OCCN1CCOC1C(C)C` (centres undefined): the result in experiment [12], in [13], in experiment [19], in experiment [15], in experiment [16] and in [17] was inactive. Further, the result in [18] was inactive.
